# Measurements from the supplement of paper PMC7801607.
# Legend:
# CHO = assay: % viability of CHO cells (MTT); higher = less toxic; conditions: 48 h
# How it was run: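 After overnight attachment of CHO cells seeded at 10^6 cells/well in 200 µL, the medium was exchanged for fresh medium holding compound at 2 or 20 µM. Exposure lasted 48 h. Survival was read with the colorimetric tetrazolium (MTT) assay and expressed as percent of untreated cells.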
# HepG2-A16-CD81 = assay: % inhibition of HepG2 viability (CellTiter-Glo); higher = more toxic; conditions: 5 µM;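 also: HepG2-A16-CD81 hepatoma cells plated as in the liver-stage assay but without sporozoites, with DMSO wells as negative and 25 µM puromycin as positive control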
# [1] = test system: Plasmodium falciparum NF54 stage IV/V gametocytes; assay: % inhibition of gametocyte viability (PrestoBlue); higher = more inhibition; conditions: 48 h
# How it was run: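 Compound at 1 or 5 µM was incubated with Stage IV/V NF54 gametocytes (2% gametocytaemia, 5% haematocrit) for 48 h at 37 °C, stationary and hypoxic. A 2 h PrestoBlue step followed, with fluorescence read at 612 nm on transferred supernatant. Inhibition of gametocyte viability, in percent, was normalised to vehicle and kill controls from a single run.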
# [2] = test system: Plasmodium falciparum NF54 asexual blood stage; assay: % inhibition of asexual blood stage proliferation (pLDH); higher = more inhibition; conditions: 72 h
# How it was run: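 Compound was tested at 2 or 20 µM against Plasmodium falciparum NF54 ring stages (1% haematocrit, 2% parasitaemia) for 72 h at 37 °C in 4% CO2, 3% O2 and 93% N2. Survival was read at 620 nm with the parasite lactate dehydrogenase assay, and inhibition of asexual proliferation was given as a percentage of controls.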
# [3] = test system: Plasmodium falciparum NF54 stage IV/V gametocytes; assay: % inhibition of gametocyte viability (ATP bioluminescence); higher = more inhibition; conditions: 24 h
# How it was run: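 Compound at 1 or 5 µM was tested on stage IV/V NF54 gametocytes, enriched on density gradients and plated at 30,000 per well in 96-well plates. After 24 h at 37 °C, ATP was quantified by Promega BacTiter Glo bioluminescence. Values are percent inhibition of gametocyte viability from one run, normalised to controls.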
# [4] = test system: Plasmodium falciparum NF54 stage IV/V gametocytes; assay: % inhibition of gametocyte viability (luciferase reporter); higher = more inhibition; conditions: 48 h
# How it was run: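 Percent inhibition came from luminescence and was normalised to controls in a single run. Gametocytes (stage IV/V, NF54-Pfs16-GFP-Luc line, 2% gametocytaemia, 2% haematocrit) were treated with compound at 1 or 5 µM and incubated for 48 h at 37 °C without agitation under hypoxia. Readings used 30 µL lysate with 30 µL Promega luciferin substrate on a GloMax-Multi+ reader, integrating for 10 s.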
Structure (SMILES),% viability of CHO cells (CHO; 2 µM),% viability of CHO cells (CHO; 20 µM),% inhibition of HepG2 viability (HepG2-A16-CD81),% inhibition of gametocyte viability ([1]; 1 µM),% inhibition of gametocyte viability ([1]; 5 µM),% inhibition of asexual blood stage proliferation ([2]; 2 µM),% inhibition of asexual blood stage proliferation ([2]; 20 µM),% inhibition of gametocyte viability ([3]; 1 µM),% inhibition of gametocyte viability ([3]; 5 µM),% inhibition of gametocyte viability ([4]; 1 µM),% inhibition of gametocyte viability ([4]; 5 µM)
Cc1[nH]c2ccccc2c1CCNCc1ccc(/C=C/C(=O)NO)cc1,76.4%,37.9%,54.5%,19.9%,34.4%,62.2%,79.9%,< 0%,< 0%,31.8%,3.05%
C[C@@H](O)[C@H](N)C(=O)NS(=O)(=O)c1cccc(-c2ccc3[nH]ncc3c2)c1,85.2%,96%,-0.0475%,35.8%,19.7%,-13.1%,32%,< 0%,< 0%,< 0%,6.84%
Cc1ccc(NC(=O)c2ccc(CN3CCN(C)CC3)cc2)cc1Nc1nccc(-c2cccnc2)n1,87.6%,50.2%,6.65%,< 0%,< 0%,60.6%,98.3%,< 0%,< 0%,0.104%,< 0%
COc1cc(NS(=O)(=O)c2ccc(C)cc2)c2ncccc2c1,118%,94.1%,-7.96%,< 0%,0.605%,45.4%,75.7%,1.27%,62.2%,3.47%,1.7%
O=C(O)[C@H]1C2CCC(CC2)[C@@H]1Nc1nc(-c2c[nH]c3ncc(F)cc23)ncc1F,91.6%,97.8%,-9.1%,< 0%,< 0%,11.9%,55.2%,0.663%,2.93%,< 0%,< 0%
CC(C)(C)NC(=O)N[C@H](C(=O)N1C[C@H]2[C@@H]([C@H]1C(=O)NC(CC1CCC1)C(=O)C(N)=O)C2(C)C)C(C)(C)C (stereo partly specified),108%,50.4%,9.51%,4.37%,8.14%,36.6%,73.7%,< 0%,< 0%,< 0%,< 0%
Cc1cc(-c2ccccc2)c(C(=O)C(=O)Nc2ccc(N3CCN(c4ncc(F)cn4)CC3)cc2)n1C,90.7%,72.7%,10.6%,< 0%,< 0%,2.18%,63.9%,5.9%,5.39%,< 0%,< 0%
CCCCc1ccc(S(=O)(=O)Nc2cc(C)on2)cc1,106%,124%,15.2%,18%,10.4%,84.8%,64.2%,2.13%,< 0%,< 0%,< 0%
COc1cc(C(C(=O)NC2CCCCC2)N(C(=O)Cc2c[nH]c3ccccc23)c2ccc(C(C)C)cc2)cc(OC)c1OC (stereo unspecified),90.8%,90.4%,1.92%,18.7%,22.7%,22.1%,71.8%,< 0%,7.49%,1.84%,18.1%
NC(=O)c1cnc2ccc(S(=O)(=O)c3ccccc3)cc2c1Nc1ccc(O)cc1,228%,58.1%,6.05%,< 0%,< 0%,29.7%,56.5%,< 0%,< 0%,< 0%,< 0%
NC(=O)C(c1ccccc1)(c1ccccc1)[C@H]1CCCN(CCc2ccc3c(c2)CCO3)C1,91.2%,-0.304%,1.31%,33.7%,14%,-5.36%,68.4%,< 0%,< 0%,12%,< 0%
